Active and inactive are the calls of the source. No stated cut-off is given here; in the data, active means fold change permeability below about 0.7 or above about 1.3; inactive means in between.
Test: compounds altering in vitro BBB leakiness – cell-based, FITC-avidin fluorescence, HTS, primary screen (AID 1963498); further: test concentration not given here
Details: brain endothelial barrier, actives lie on both sides

Row | SMILES | fold change permeability
1 | CC(C)NNC(=O)c1ccncc1 | 0.6 (active)
2 | COC(=O)C1=C(C)NC(C)=C(C(=O)OC)C1c1cccc(NC(=O)NCCCN2CCC(c3cccc(OC)c3)CC2)c1 | 1.2 (inactive)
3 | CC(=O)O[C@H]1C[C@@H]2CC[C@@H]3[C@H](CC[C@@]4(C)[C@H]3C[C@H]([N+]3(C)CCCCC3)[C@@H]4OC(C)=O)[C@@]2(C)C[C@@H]1[N+]1(C)CCCCC1 | 1 (inactive)
4 | CC(C)(CN1C(=O)C(Cl)=C(Cl)C1=O)CN1C(=O)C(Cl)=C(Cl)C1=O | 1.1 (inactive)
5 | Cc1cccc(-c2[nH]c(C(C)(C)C)nc2-c2ccc3nccnc3c2)n1 | 1.4 (active)
6 | Cc1ccc(C(=O)Nc2ccc(S(=O)(=O)O)c3cc(S(=O)(=O)O)cc(S(=O)(=O)O)c23)cc1NC(=O)c1cccc(NC(=O)Nc2cccc(C(=O)Nc3cc(C(=O)Nc4ccc(S(=O)(=O)O)c5cc(S(=O)(=O)O)cc(S(=O)(=O)O)c45)ccc3C)c2)c1 | 1.3 (active)
7 | CCN(C)C(=O)C1(CCOc2ccccc2)CCN(Cc2ccc(O)c(Cl)c2)CC1 | 1 (inactive)
8 | Cn1ccc2cc3c(cc21)CCN3C(=O)Nc1cccnc1 | 1.4 (active)
9 | O=c1onc2cnc3ccccc3n12 | 1.1 (inactive)
10 | CN(C)CCCN1c2ccccc2Sc2ccc(C(F)(F)F)cc21 | 1.2 (inactive)
11 | Cc1nc(C(=O)N2CCC[C@H]2Cc2nnc(-c3ccccc3)o2)c(-c2ccccc2F)s1 | 1 (inactive)
12 | CCOC(=O)C(C)(C)Oc1ccc(Cl)cc1 | 0.9 (inactive)
13 | CCCCOc1ccc(CC/C=C2\SC(=O)N(CCN)C2=O)cc1 | 1.6 (active)
14 | Cc1cc(C(=O)N2Cc3cnn(C)c3Nc3ccccc32)ccc1CNC(=O)N1CCN(Cc2cc(O)cc(O)c2)CC1 | 1.2 (inactive)
15 | CN(C)C/C=C(/c1ccc(Br)cc1)c1cccnc1 | 1.7 (active)
16 | C[C@H]1O[C@@H](n2cc(F)c(=O)[nH]c2=O)[C@H](O)[C@@H]1O | 0.8 (inactive)
17 | Nc1cc(Cl)c(NC2=NCCN2)c(Cl)c1 | 1 (inactive)
18 | COc1ccccc1-c1cc(Nc2cccc(CS(N)(=O)=O)c2)ncn1 | 0.9 (inactive)
19 | CC(C)(C)NCC(O)c1ccc(O)c(CO)c1 (centres undefined) | 0.9 (inactive)
20 | CC(=O)c1ccc(S(=O)(=O)NC(=O)NC2CCCCC2)cc1 | 1.1 (inactive)

Row | SMILES | fold change permeability
21 | O=Nc1c(-c2c(O)[nH]c3cc(Br)ccc23)[nH]c2ccccc12 | 1.2 (inactive)
22 | CN1Cc2sccc2C(c2ccc(O)c(O)c2)C1 (centres undefined) | 1 (inactive)
23 | Oc1cc(O)cc(/C=C/c2ccc(O)c(O)c2)c1 | 0.7 (active)
24 | C=CCN1CCc2c(cc(O)c(O)c2Cl)C(c2ccccc2)C1 (centres undefined) | 1 (inactive)
25 | CC(C)(Oc1ccc(CCNC(=O)c2ccc(Cl)cc2)cc1)C(=O)O | 0.9 (inactive)
26 | C[N+](C)(C)CC=O | 1.1 (inactive)
27 | C=CC(N)CCC(=O)O (centres undefined) | 1.5 (active)
28 | C[C@]12CCC(=O)C=C1CC[C@@H]1[C@@H]2CC[C@@]2(C)[C@H]1CC[C@]2(O)C(=O)CO | 1.1 (inactive)
29 | CC(C)=CCC/C(C)=C/COc1ccc2ccc(=O)oc2c1 | 2 (active)
30 | O=P(O)(O)C(O)(Cn1ccnc1)P(=O)(O)O | 0.8 (inactive)
31 | CC(C)Cn1c(=O)n(C)c(=O)c2[nH]cnc21 | 0.7 (active)
32 | O=C(O)CSCC(=O)NC1CCSC1=O (centres undefined) | 1.7 (active)
33 | C=C1C[C@@]23CC[C@H]4[C@@](C)(CCC[C@@]4(C)C(=O)O)[C@@H]2CC[C@]1(O)C3 | 0.9 (inactive)
34 | Cc1c(C(=O)N2CCOc3ccc(-c4ccc(N)nc4)cc3C2)ccc(S(C)(=O)=O)c1F | 1.2 (inactive)
35 | O=C(Nc1ccccc1C(=O)NC1CCCCNC1=O)c1cc2ccccc2s1 (centres undefined) | 1.9 (active)
36 | COc1ccccc1N1CCN(CCN(C(=O)c2ccc(F)cc2)c2ccccn2)CC1 | 0.8 (inactive)
37 | Cc1nc(N=Nc2ccc(S(=O)(=O)O)cc2S(=O)(=O)O)c(COP(=O)(O)O)c(C=O)c1O | 0.9 (inactive)
38 | Cc1ccc2c(c1CCC(=O)O)CC[C@@H](NS(=O)(=O)c1ccc(Cl)cc1)C2 | 0.8 (inactive)
39 | NC(N)=NCc1cccc(I)c1 | 0.9 (inactive)

Reference: PubChem BioAssay
